B2AR arrestin – qHTS assay of beta-arrestin-biased ligands of beta2-adrenergic receptor. Beta-2 adrenergic receptor (Homo sapiens), P07550. beta-arrestin recruitment to beta2AR, cell-based reporter. Potency, µM (highest dose often 46.1 µM), inactives show top-dose activation, usual class: activators. hit rate 0.02% among 330,000;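 also: 0% = DMSO controls and full agonism = EC100 isoproterenol or metaproterenol; nearly all actives have a fitted effect of over 65% in size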
VP16 counter – VP16 counterscreen qHTS for inhibitors of ROR gamma transcriptional activity; Drosophila S2 Gal4-VP16 UAS-luciferase, luminescence, 20 h; Potency, µM (doses to about 53.6 µM), inactives show top-dose activity, negative = inhibition, most hits filed as inhibitors; hit rate 3.5% among 310,000;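 also: Gal4-VP16 expression switched on by copper sulfate through the metallothionein promoter; nearly all actives have a fitted effect of over 50% in size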
RORg inh – qHTS for inhibitors of ROR gamma transcriptional activity; Nuclear receptor ROR-gamma (Mus musculus), P51450; Potency, µM (top dose mostly 53.6 µM), without a hit: at the top dose activity change, negative = inhibition, usual class: inhibitors; hit rate 5.4% among 310,000; Drosophila S2 Gal4-RORgamma UAS-luciferase reporter, 20 h; AID 2551, 2010; also: nearly all actives have a fitted effect of over 60% in size
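ROR gamma transcriptional activity was tracked as Gal4-UAS luciferase output in stably transfected Drosophila Schneider cells, with compound added 1 hr before 700 uM copper sulfate induction and a 20 hr ambient-temperature incubation.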
NPSR antag – qHTS Assay for Antagonists of the Neuropeptide S Receptor: cAMP Signal Transduction | AID 1461, 2008 | hit rate 1% among 220,000 | Potency, µM (top dose mostly 38.3 µM), without a hit: at the highest dose activity change, negative = inhibition, most hits filed as inhibitors | CHO-NPSR cells, cAMP TR-FRET, antagonist mode; also: nearly all actives have a fitted effect of over 50% in size
Target sequence (Q6W5P4 whole entry, looked up): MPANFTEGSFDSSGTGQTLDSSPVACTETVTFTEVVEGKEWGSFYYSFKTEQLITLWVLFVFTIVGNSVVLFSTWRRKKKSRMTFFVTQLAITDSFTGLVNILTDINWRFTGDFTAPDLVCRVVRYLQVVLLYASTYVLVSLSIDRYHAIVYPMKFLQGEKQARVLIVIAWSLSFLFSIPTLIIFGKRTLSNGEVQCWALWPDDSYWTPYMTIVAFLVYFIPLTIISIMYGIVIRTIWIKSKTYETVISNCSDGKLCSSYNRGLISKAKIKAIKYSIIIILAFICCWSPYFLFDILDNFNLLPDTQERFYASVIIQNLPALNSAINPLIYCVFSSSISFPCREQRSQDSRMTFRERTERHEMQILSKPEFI
The depositor's hits bear a star; ? = inconclusive; · = no result shown; [ ] = remark or other dose. Rows were chosen to be rich in hits. Some 5.7% of all compounds tested hit in one or more screens of this group. Calls follow the shape of the dose curve; as a rule, active = well fitted curve in the direction sought with a large enough effect; inconclusive = small, poorly fitted or top-dose-only effect, or another doubt; inactive = no such curve, though single readings can be large; an effect the other way counts as inactive or inconclusive. Unless noted, % is scaled to controls: 0 for no effect and ±100 for the full control effect; potency is read from the fitted curve at half-maximal effect.

SMILES	B2AR arrestin	VP16 counter	RORg inh	NPSR antag
O=C(C1=C(O)/C(=C/c2ccc(O)cc2)CCC1)C(F)(F)F	0%	?	?	-8%[46.1 µM]
Cc1noc(C)c1-c1cc(NC2CCNCC2)ncn1	·	-5%	-16%	·
CCOc1ccc(NC(=S)N(CCCN2CCOCC2)Cc2cn(C)c3ccccc23)cc1	0%	?	13µM*	-9%
CN(C)CC[C@@](O)(c1ccccc1)c1ccccc1Cl	·	-9%	9%	·
O=C(CNc1cccc(Cl)c1)NNC(=S)NCc1ccccc1	0%	-13%	14µM*	1%
O=C(O)c1ccc(/C=N/NC(=O)c2cc(-c3cccs3)nc3ccccc23)cc1	0%	-9%	19%	-3%
CCN(CC)c1ccc(-c2sc(Nc3ccccc3)n[n+]2-c2ccc(F)cc2)cc1	8%	17%	10µM*	·
Cc1ccc(/C=N/NC(=O)c2nnn(-c3nonc3N)c2-c2ccc3c(c2)OCO3)s1	0%	7.9µM*	7.1µM*	·
CC1CCCN(C(=O)c2ccc(NS(=O)(=O)c3cccc([N+](=O)[O-])c3)cc2)C1 (centres undefined)	0%	·	·	·
Cc1cc(C)cc(NC(=S)N2CC(C)OC(C)C2)c1 (centres undefined)	0%	?	16µM*	·
COc1cccc(-c2cc(NCc3cccc(C)c3)ncn2)c1	·	17%	25%	·
Cc1ccc(NC(=S)NNC(=O)C2CC2c2ccc(C)cc2)cc1 (centres undefined)	0%	?	11µM*	-13%[46.1 µM]
O=C(CNc1ccc2c(c1)OCO2)N/N=C\c1cn(Cc2ccccc2)c2ccccc12	-1%	?	13µM*	-28%
O=C(Nc1ccc2c(c1)CCC2)c1ccc(Br)o1	-1%	-5%	1%	-12%[46.1 µM]
CC(=O)c1ccc(NC(=S)N2CCN(c3ccccn3)CC2)cc1	0%	-3%	-9%	·
COc1ccc2nc(N/C(N)=N/C(=S)Nc3c(C)cccc3C)nc(C)c2c1	0%	-6%	16%	-30%
Cc1ccc(C(=O)C(c2ccccc2)N2Cc3ccccc3C2=N)cc1 (centres undefined)	-2%	10µM*	4µM*	?
N#Cc1ncc(-c2ccc3c(c2)OCCOCCOCCOCCOCCO3)nc1C#N	-2%	4.5µM*	11µM*	-24%
Clc1ccc(CNc2ccc(CNc3ncn[nH]3)cc2)cc1	0%	2%	36%	10%
Cc1ccc(OCCN2CCN(C(=O)CCC(=O)Nc3nnc(C)s3)CC2)cc1	0%	-5%	?	23%[46.1 µM]
CC(C)(C)c1ccc(/C=N/NC(=S)NCc2ccccc2)cc1	0%	1.1µM*	0.79µM*	-44%
CCc1nnc(NC(=O)C2Cc3ccccc3CN2S(=O)(=O)c2cccs2)s1 (centres undefined)	0%	·	-19%[0.365 µM]	-14%[46.1 µM]
NC(=O)CC(NC(=O)Cc1cccc2ccccc12)c1ccc(N2CCN(c3ccc(F)cc3)CC2)c([N+](=O)[O-])c1 (centres undefined)	0%	-7%	17%	-22%
Cc1cccc2sc(NNC(=O)C3COc4ccccc4O3)nc12 (centres undefined)	-1%	11µM*	6.3µM*	-17%
O=C(NC(=S)NNC(=O)c1ccc(Cl)cc1Cl)c1cccnc1	0%	20µM*	13µM*	4%
SMILES	B2AR arrestin	VP16 counter	RORg inh	NPSR antag
COc1ccc(-n2c(CNc3ccc(C)cc3)nnc2SCC(=O)Nc2nc(-c3ccccc3)cs2)cc1	0%	-8%	15%	-3%[46.1 µM]
C/C(O)=C(/C#N)c1nc2ccccc2[nH]1	0%	?	7.9µM*	-3%[46.1 µM]
CCCn1c(C)nc2c(NCCCN(CCO)CCO)nc(C)nc21	·	-8%	-18%	·
CCOc1ccc(Nc2nc3ccccc3c(=O)s2)cc1	0%	?	4µM*	-13%
O=C(NC(=S)Nc1cccc(NC(=S)NC(=O)c2ccco2)n1)c1ccco1	?	0.79µM*	0.089µM*	-41%
NC(=S)N=Nc1c(O)n(CCCl)c2ccc(Br)cc12	1%	3.5µM*	0.79µM*	?
CC(=O)N1CCC2(CC1)C/C(=N\NC(=S)Nc1ccccc1F)c1cc(O)ccc1O2	0%	-5%	13µM*	-36%
CCN(CC)S(=O)(=O)c1ccc(NC(=O)Nc2cccc(C(F)(F)F)c2)cc1	0%	?	?	16µM*
Cc1ccccc1OCC(=O)Nc1cc(Cl)ccc1Oc1ccccc1	-2%	1%	2%	-22%
O=c1c2c(-c3ccccc3)csc2nc2c3ccccc3c(NCCN3CCOCC3)nn12	0%	3.2µM*	1.6µM*	?
C/C(=N\NC(=O)C1COc2ccccc2O1)c1ccc(Cl)s1 (centres undefined)	0%	18µM*	6.3µM*	-18%
CN(C)CCCN(C(=O)CCSc1ccccc1)c1nc2cc3c(cc2s1)OCO3	0%	-21%	?	-32%
CN(CC(=O)Nc1cccc(F)c1)C(=O)COc1cccc2c1OC(C)(C)C2	0%	2%	?	·
Cc1cc(C)cc(C(=O)OCC(=O)N2CCCCCC2)c1	0%	·	·	·
CCCn1c(NCc2ccccn2)nc2ccccc21	0%	-61%	14µM*	-8%[46.1 µM]
COc1cc(/C=N/NC(=O)c2nnn(-c3nonc3N)c2C(C)C)ccc1O	1%	2%	17%	·
CCOc1ccccc1Nc1nc(-c2sc(C)nc2C)cs1	0%	?	8.9µM*	26%
Cc1ccc(Nc2nc(-c3c(C)nc4ccccn34)cs2)cc1	0%	?	10µM*	?
O=[N+]([O-])c1ccc(S(=O)(=O)NCCc2ccncc2)cc1	0%	22%	-26%	15%
CCc1cc2c(nc1CC)CCN(CC/C(C)=N/OC[C@@H](O)COCc1ccco1)C2	·	-9%[10 µM]	-10%[10 µM]	·
N#CCC(=O)N/N=C/c1ccc(Cl)cc1	0%	-1%	-1%	10%
Cn1c(=O)c(-c2cccs2)nc2cnc(N3CCNCC3)nc21	·	0%	-27%	·
